{"source": "PubChem BioAssay AID881", "about": "(National Center for Advancing Translational Sciences (NCATS), 2007)", "note": "Among all 110,000 compounds or so, about 610 (0.55%) were called active. Another 3% or so got no clear call; they are omitted. This is one part of a sample in which actives are shown more often than they occur. Unmarked numbers belong to inactive results. The call rests on the fitted dose curve; in most records, active means well fitted inhibition curve with a large enough effect; inconclusive means small, poorly fitted or top-dose-only effect; inactive means no such curve, though single readings can be large or run the other way. On the % scale 0 is the no-effect control and ±100 the full control effect; potency means the concentration at half of the fitted maximal effect.", "data": [{"target": "Polyunsaturated fatty acid lipoxygenase ALOX15B (Homo sapiens) (UniProt O15296)", "sequence (O15296 whole entry, looked up)": "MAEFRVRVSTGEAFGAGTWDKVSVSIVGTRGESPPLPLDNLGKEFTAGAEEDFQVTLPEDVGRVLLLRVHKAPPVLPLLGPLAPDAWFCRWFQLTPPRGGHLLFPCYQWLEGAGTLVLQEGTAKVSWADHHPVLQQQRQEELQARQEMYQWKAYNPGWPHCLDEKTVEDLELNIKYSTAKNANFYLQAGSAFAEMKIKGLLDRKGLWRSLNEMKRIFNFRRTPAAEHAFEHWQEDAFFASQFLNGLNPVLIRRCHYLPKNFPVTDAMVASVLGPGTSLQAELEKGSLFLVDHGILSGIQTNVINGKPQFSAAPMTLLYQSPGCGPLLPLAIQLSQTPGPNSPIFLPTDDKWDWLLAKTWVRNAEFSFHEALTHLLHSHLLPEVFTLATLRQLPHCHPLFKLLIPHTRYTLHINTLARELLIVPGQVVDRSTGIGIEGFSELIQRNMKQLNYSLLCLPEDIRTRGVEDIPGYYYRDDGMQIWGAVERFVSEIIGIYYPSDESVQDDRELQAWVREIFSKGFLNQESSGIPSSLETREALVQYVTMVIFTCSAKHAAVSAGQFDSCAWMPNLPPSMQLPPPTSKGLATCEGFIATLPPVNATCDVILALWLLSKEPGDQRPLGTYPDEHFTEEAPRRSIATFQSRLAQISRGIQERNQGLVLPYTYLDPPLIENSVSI", "test": "qHTS Assay for Inhibitors of 15-hLO-2 (15-human lipoxygenase 2); further: nearly all actives have a fitted effect of over 60% in size", "conditions": "purified 15hLO-2, xylenol orange hydroperoxide absorbance; series mostly up to 57.1 µM; activity change, negative = inhibition: at the top concentration", "from_the_text": "Assay Overview: NIH Molecular Libraries Screening Centers Network [MLSCN] NIH Chemical Genomics Center [NCGC] MLSCN Grant: MH081283-01A1 PI Name: Holman, T.R., University of California, Santa Cruz Human lipoxygenase 15hLO-2 is a member of the closely related lipoxygenase family of enzymes which catalyze the site-specific oxidation of arachidonic acid to various hormone precursor molecules and as such is a candidate for drug development in a variety of disease areas, such as cancer and inflammation. Inhibition of 15hLO-2 activity was screened by utilizing arachidonic acid as a substrate. The extent of hydroperoxide product formation was measured by a secondary chromogenic reaction in which xylenol orange (XO, Sigma-Aldrich, cat. number 39,818-7) reacts with the ferric ions produced from the reaction between the hydroperoxide and ferrous ions. The Fe(III)-XO complex is characterized with red-shifted absorbance at 560 nm. A purified preparation of human 15hLO-2 was supplied by Professor Ted Holman, University of California, Santa Cruz.\nAssay Protocol: Buffer: 25 mM Hepes pH 7.5, 0.01% Triton X-100. Reagents/Controls: Buffer in columns 3 and 4 as negative control (no enzyme). Substrate solution: 45 uM arachidonic acid (Sigma-Aldrich, St. Louis, MO) final concentration dispensed throughout the plate. Enzyme: 50 nM 15hLO-2 final concentration in columns 1, 2, 5-48. Column 1 is neutral (100% activity). Column 2 contained pin-transferred titration of NDGA (nordihidroguaiaretic acid, Sigma-Aldrich, N 5023, top concentration 10 mM in DMSO, then 1:2 dilution in duplicate). (Dilution factor: 23 nL into 4 uL.) Chromogenic detection reagent (divalent iron/xylenol orange, Fe-XO): 200 uM xylenol orange plus 300 uM ferrous ammonium sulfate prepared freshly in 50 mM sulfuric acid. Assay Steps: Three uL of enzyme were dispensed to 1536-well Greiner black clear bottom plates. Compounds and controls (23 nL) were transferred via Kalypsys PinTool. The plates were incubated for 15 min at room temperature, and then 1 uL of substrate solution was added to start the reaction. After room temperature incubation for 90 minutes, 4 uL of Fe-XO solution was added to each well followed by a short spin (1000 rpm, 15 sec) and the plates were then incubated for 30 min. The absorbance at 405 and 573 nm were measured using ViewLux (Perkin-Elmer) High-throughput CCD imager and absorbance protocol settings. The 573-to-405 absorbance ratio was used to compute reaction progress.", "values": [{"smiles": "CC(C)Nc1ncnc2c1nnn2Cc1ccccc1", "activity change, negative = inhibition": "-2.57%"}, {"smiles": "CCOC(=O)C1C/C(=C\\C(C)=O)c2cccc(C(F)(F)F)c2O1", "note": "(centres undefined)", "activity change, negative = inhibition": "4.83% [at 0.0915 µM]"}, {"smiles": "O=C(c1ccccc1)N1CCN(c2ccc([N+](=O)[O-])c(NCc3ccco3)c2)CC1", "activity change, negative = inhibition": "-17.9%"}, {"smiles": "Oc1ccc(O)c2c(O)cccc12", "Potency": "12.6 µM (active)"}, {"smiles": "CC1O[C@@H](Oc2c(-c3ccc(O)c(O)c3)oc3cc(O)cc(O)c3c2=O)C(O)C(O)C1O", "note": "(some centres undefined)", "activity change, negative = inhibition": "-4.62%"}, {"smiles": "COc1ccc(C(=O)Nc2ccc(S(=O)(=O)NC(C)C)cc2)cc1", "activity change, negative = inhibition": "-1.16%"}, {"smiles": "COc1ccc(C2CC(=O)Oc3ccc(C(C)(C)C)cc32)cc1", "note": "(centres undefined)", "activity change, negative = inhibition": "-11.2% [at 0.0915 µM]"}, {"smiles": "CCOc1ccc(N=Cc2c(O)n(-c3cccc(C)n3)c(=O)c3ccccc23)cc1", "activity change, negative = inhibition": "-20.5%"}, {"smiles": "Cc1ccnc(-n2sc3ccccc3c2=O)n1", "Potency": "7.94 µM (active)"}, {"smiles": "CSCc1cc(N(C)C)nc(SCc2ccc(Cl)cc2Cl)n1", "activity change, negative = inhibition": "17.6%"}, {"smiles": "COc1ccc(-c2c(C)cc3oc(=O)cc(-c4ccccc4)c3c2C)cc1F", "activity change, negative = inhibition": "-14% [at 0.0915 µM]"}, {"smiles": "Cc1c(O)c(Br)c(C)c(O)c1Br", "note": "(tested in a mixture with another compound)", "Potency": "2 µM (active)"}, {"smiles": "CC(=O)N1C(=O)C2(Nc3ccccc3N2)c2ccccc21", "activity change, negative = inhibition": "3.55%"}, {"smiles": "COc1ccc(N2CCN(C(=O)CNC(=O)c3ccc(C(C)(C)C)cc3)CC2)cc1", "activity change, negative = inhibition": "-1.78%"}, {"smiles": "COc1ccc(Nc2nc(-c3ccccc3)cs2)cc1", "activity change, negative = inhibition": "-0.853%"}, {"smiles": "COc1ccc(N(CC(=O)NC2CCCCC2)S(=O)(=O)c2c(C)[nH]c(=O)[nH]c2=O)cc1", "activity change, negative = inhibition": "-0.497%"}, {"smiles": "CCCNC(=S)NC1CC2CCCC(C1)N2CC(C)C", "note": "(centres undefined)", "activity change, negative = inhibition": "4.08%"}, {"smiles": "CCOC(=O)c1c(NC(C)=O)sc2c(O)c(Br)ccc12", "activity change, negative = inhibition": "-25.8%"}, {"smiles": "CCOc1c2ccc(C(=O)NCc3ccc(OC(F)(F)F)cc3)cc2nn1C", "activity change, negative = inhibition": "10.7%"}, {"smiles": "COc1cccc2c1OCC(C(=O)NCc1ccc(Cl)cc1Cl)=C2", "activity change, negative = inhibition": "10.8%"}, {"smiles": "O=C(Nc1ccccc1)c1ccccc1NC(=O)C(F)(F)F", "activity change, negative = inhibition": "0.576%"}, {"smiles": "CCCSc1nsc(N)n1", "activity change, negative = inhibition": "-13%"}, {"smiles": "COc1cc(/C=N/O)cc(Br)c1OS(=O)(=O)c1ccc(C)cc1", "activity change, negative = inhibition": "9.08%"}, {"smiles": "COc1ccccc1N=C(C)C1=C(O)COC1=O", "activity change, negative = inhibition": "1.25%"}, {"smiles": "CC(=O)CC(c1ccccc1)C1C(=O)Oc2ccccc2C1=O", "note": "(centres undefined)", "activity change, negative = inhibition": "12.2% [at 0.0915 µM]"}, {"smiles": "COC(=O)c1ccccc1NC(=O)CN(Cc1ccc(Cl)cc1)S(C)(=O)=O", "activity change, negative = inhibition": "7.94%"}, {"smiles": "Clc1ccc(-n2nnnc2CN2CCCCC2)cc1Cl", "activity change, negative = inhibition": "0.993% [at 11.4 µM]"}, {"smiles": "CCn1c(-c2ccoc2C)n[nH]c1=S", "activity change, negative = inhibition": "13%"}, {"smiles": "Cn1ccs/c1=N\\S(=O)(=O)c1ccc(C(C)(C)C)cc1", "activity change, negative = inhibition": "-3.71%"}, {"smiles": "C=C(C)CSc1nnc(-c2ccc(C)cc2)n1N", "activity change, negative = inhibition": "-9.67%"}, {"smiles": "CS(=O)(=O)N(CC(=O)Nc1ccc(F)cc1F)c1cccc([N+](=O)[O-])c1", "activity change, negative = inhibition": "-23%"}, {"smiles": "Cc1nc(NC2=NC(C(=O)Nc3ccc(Cl)cc3)CC(=O)N2)nc2ccccc12", "note": "(centres undefined)", "activity change, negative = inhibition": "-5.2%"}, {"smiles": "O=c1onc(-c2cccs2)n1Cc1ccccc1", "activity change, negative = inhibition": "-5.38%"}, {"smiles": "O=C(OC1CCCCC1=O)c1cccc(S(=O)(=O)NCc2ccccc2)c1", "note": "(centres undefined)", "activity change, negative = inhibition": "-5.34%"}, {"smiles": "COc1ccc(-c2c(C)cc3oc(=O)cc(-c4ccccc4)c3c2C)cc1OC", "activity change, negative = inhibition": "-3.53% [at 0.0915 µM]"}, {"smiles": "C#C[C@]1(O)CC[C@H]2[C@@H]3CCC4=CC(=O)CC[C@@H]4[C@H]3CC[C@@]21CC", "activity change, negative = inhibition": "-11.5% [at 0.0915 µM]"}, {"smiles": "Cc1nnc(NC(=O)CCCOc2ccccc2)s1", "activity change, negative = inhibition": "-12.9%"}, {"smiles": "CC1(C)O[C@@H]2C[C@@H]3[C@H]4C[C@@H](F)C5=CC(=O)C=C[C@]5(C)[C@@]4(F)[C@@H](O)C[C@]3(C)[C@]2(C(=O)CO)O1", "activity change, negative = inhibition": "-10.6% [at 0.0915 µM]"}, {"smiles": "COC(=O)CSc1snnc1-c1ccc(Cl)c(Cl)c1", "activity change, negative = inhibition": "2.53%"}, {"smiles": "CCCn1c(C(Cc2ccccc2)NC(=O)COC)nc2ccccc21", "note": "(centres undefined)", "activity change, negative = inhibition": "0.671%"}, {"smiles": "CCOC(=O)C1=C(C(=O)OCC)C(C(=O)OCC)N(S(=O)(=O)C(F)(F)F)c2ccccc21", "note": "(centres undefined)", "activity change, negative = inhibition": "7.83% [at 0.0915 µM]"}, {"smiles": "O=S1(=O)CCN(Cc2ccccc2Cl)CC1", "activity change, negative = inhibition": "-0.814%"}, {"smiles": "CN(C)c1ccc(CNC2C3CC4CC(C3)CC2C4)cc1", "note": "(centres undefined)", "activity change, negative = inhibition": "67.5%"}, {"smiles": "O=C1OCCN1C(=O)[C@H]1[C@H](c2ccc(F)cc2)C(c2ccccc2)=NN1c1ccc(Br)cc1", "activity change, negative = inhibition": "-15.7% [at 0.0915 µM]"}, {"smiles": "O=C(Oc1ccccc1)Oc1ccc2c(c1)oc(=O)c1ccccc12", "activity change, negative = inhibition": "-17.5%"}, {"smiles": "Cc1ccc(-n2c(SCC(=O)NCc3ccc4c(c3)OCO4)nnc2-c2cccnc2)c(C)c1", "activity change, negative = inhibition": "-2.26%"}, {"smiles": "Oc1c(Cl)cc(Cl)c(Cl)c1Cc1c(O)c(Cl)cc(Cl)c1Cl", "Potency": "10 µM (active)"}, {"smiles": "COc1ccc(OC(C)C(=O)Nc2cccnc2)cc1", "note": "(centres undefined)", "activity change, negative = inhibition": "4.53%"}, {"smiles": "CCOn1c(SC(C)C)nc2ccccc2c1=O", "activity change, negative = inhibition": "0.625%"}, {"smiles": "COCc1cc(=O)[nH]c2cc(NC(=O)C(F)(F)F)c(C)cc12", "activity change, negative = inhibition": "-0.389%"}, {"smiles": "COc1ccc(OC)c(Nc2nc(-c3ccc(O)c(O)c3)cs2)c1", "Potency": "12.6 µM (active)"}, {"smiles": "CC(C)NC(=O)C(=O)NCCN1CCN(S(=O)(=O)c2ccc(Cl)cc2)CC1", "activity change, negative = inhibition": "8.55%"}, {"smiles": "Cc1cccc([C@H]2[C@@H]3C=CC[C@@H](C)[C@@H]3C(=O)N2Cc2ccccc2)c1", "activity change, negative = inhibition": "-6.63% [at 0.0915 µM]"}, {"smiles": "CN(C(=O)CSc1nc(C2CC2)nc2ccccc12)c1nc(-c2ccccc2)cs1", "activity change, negative = inhibition": "2.08%"}, {"smiles": "COc1cccc(N=c2oc3c(C)ncc(CO)c3cc2C(N)=O)c1", "activity change, negative = inhibition": "-13.3%"}, {"smiles": "O=C(NCc1ccc2c(c1)OCO2)C12CC3CC(CC(C3)C1)C2", "activity change, negative = inhibition": "-1.12%"}, {"smiles": "C=CCC1CCC(=O)N2CCCC12", "note": "(centres undefined)", "activity change, negative = inhibition": "-5.32% [at 0.0915 µM]"}, {"smiles": "CC1CCCCC1NC(=O)C1CCCN1S(=O)(=O)c1cccc2nsnc12", "note": "(centres undefined)", "activity change, negative = inhibition": "5.08%"}, {"smiles": "C/C=C1\\C2C=C(C)CC1(N)c1ccc(=O)[nH]c1C2", "note": "(centres undefined)", "activity change, negative = inhibition": "-9.9% [at 0.0915 µM]"}]}]}
